Laboratory results as given in ChEMBL document CHEMBL3988442, “University of Dundee, Small-Polar-MMV Screening Library” (2021).
For some of these results: Measured potencies and affinities stand elsewhere.

Tests used:
Parameters in all cases: scale not given: direction of the effect not stated beside the values
[1] = molecular target: Protein translocase subunit SecA (Escherichia coli (strain K12)) (UniProt P10408); assay: Assay to Identify E. coli SecA ATPase Inhibitors; format: functional; conditions: 30 µM
Chain of Protein translocase subunit SecA (Escherichia coli (strain K12)) (P10408 whole entry): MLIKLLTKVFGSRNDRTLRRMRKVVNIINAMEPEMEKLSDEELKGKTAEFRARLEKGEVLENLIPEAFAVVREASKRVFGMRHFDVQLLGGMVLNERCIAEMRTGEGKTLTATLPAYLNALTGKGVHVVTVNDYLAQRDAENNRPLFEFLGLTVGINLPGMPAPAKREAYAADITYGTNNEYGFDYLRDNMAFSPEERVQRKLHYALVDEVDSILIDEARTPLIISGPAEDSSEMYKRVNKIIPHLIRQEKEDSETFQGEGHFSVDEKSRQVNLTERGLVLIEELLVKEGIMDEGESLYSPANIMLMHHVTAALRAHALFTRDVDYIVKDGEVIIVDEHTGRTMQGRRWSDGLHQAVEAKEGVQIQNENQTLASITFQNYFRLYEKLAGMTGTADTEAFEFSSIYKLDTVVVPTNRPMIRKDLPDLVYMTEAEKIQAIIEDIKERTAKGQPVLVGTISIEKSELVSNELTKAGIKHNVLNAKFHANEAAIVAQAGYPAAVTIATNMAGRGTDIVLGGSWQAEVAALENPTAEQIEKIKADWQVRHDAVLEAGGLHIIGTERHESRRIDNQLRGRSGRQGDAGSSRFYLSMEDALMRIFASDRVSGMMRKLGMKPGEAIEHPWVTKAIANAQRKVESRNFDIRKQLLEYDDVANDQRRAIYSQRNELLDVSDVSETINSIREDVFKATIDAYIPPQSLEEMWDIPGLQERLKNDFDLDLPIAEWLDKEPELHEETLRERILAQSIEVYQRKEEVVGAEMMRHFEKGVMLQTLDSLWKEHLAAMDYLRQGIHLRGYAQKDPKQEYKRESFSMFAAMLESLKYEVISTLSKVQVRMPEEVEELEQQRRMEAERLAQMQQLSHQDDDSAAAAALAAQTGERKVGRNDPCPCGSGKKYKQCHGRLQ

[2] = molecular target: T1, Ubiquitin-activating enzyme e1, putative (Leishmania donovani (strain BPK282A1)) (UniProt E9BSI1); assay: Leishmania donovani Ubiquitin Activating Enzyme (LdE1); format: functional; conditions: 30 µM
T1 sequence (whole entry): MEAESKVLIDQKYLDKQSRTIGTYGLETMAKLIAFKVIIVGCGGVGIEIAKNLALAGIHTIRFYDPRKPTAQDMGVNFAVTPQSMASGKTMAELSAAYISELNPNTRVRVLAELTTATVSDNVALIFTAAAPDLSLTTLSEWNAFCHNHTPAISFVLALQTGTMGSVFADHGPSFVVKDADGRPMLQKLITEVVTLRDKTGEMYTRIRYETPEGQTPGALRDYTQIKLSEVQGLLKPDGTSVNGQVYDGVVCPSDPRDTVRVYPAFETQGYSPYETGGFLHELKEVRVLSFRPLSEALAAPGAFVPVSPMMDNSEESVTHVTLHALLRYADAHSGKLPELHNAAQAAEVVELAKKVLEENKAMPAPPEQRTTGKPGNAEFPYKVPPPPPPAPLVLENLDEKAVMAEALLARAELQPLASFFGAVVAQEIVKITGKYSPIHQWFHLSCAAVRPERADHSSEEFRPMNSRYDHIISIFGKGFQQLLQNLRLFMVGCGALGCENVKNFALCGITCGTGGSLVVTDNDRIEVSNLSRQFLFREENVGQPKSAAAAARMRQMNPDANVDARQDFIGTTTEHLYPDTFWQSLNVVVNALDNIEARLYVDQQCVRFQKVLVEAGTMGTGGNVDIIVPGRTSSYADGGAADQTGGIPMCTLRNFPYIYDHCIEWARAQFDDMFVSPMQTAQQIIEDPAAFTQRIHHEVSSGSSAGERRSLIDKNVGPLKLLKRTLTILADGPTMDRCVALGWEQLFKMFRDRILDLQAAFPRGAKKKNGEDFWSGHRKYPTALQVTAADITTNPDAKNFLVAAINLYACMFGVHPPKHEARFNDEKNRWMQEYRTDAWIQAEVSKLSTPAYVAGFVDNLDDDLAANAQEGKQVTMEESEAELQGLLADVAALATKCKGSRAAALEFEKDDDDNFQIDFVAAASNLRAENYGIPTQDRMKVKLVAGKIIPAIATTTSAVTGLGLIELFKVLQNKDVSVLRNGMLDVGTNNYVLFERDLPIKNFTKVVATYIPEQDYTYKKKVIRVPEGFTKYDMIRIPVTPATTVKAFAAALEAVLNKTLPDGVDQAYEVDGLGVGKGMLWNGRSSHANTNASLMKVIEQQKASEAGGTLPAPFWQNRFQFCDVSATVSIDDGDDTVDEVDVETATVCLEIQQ

[3] = molecular target: AMP-activated protein kinase, AMPK (Homo sapiens) (UniProt P54646+O43741+P54619+Q9UGJ0+Q9Y478+Q13131+Q9UGI9); assay: AMP-dependent Kinase enzyme assay. An in vitro enzyme assay that detects ADP turnover that is directly proportional to AMPK activity. This uses naive AMPK that is activated during the assay with MK-8722; format: functional; conditions: 30 µM
[4] = molecular target: Sialic acid-binding Ig-like lectin 9 (Homo sapiens) (UniProt Q9Y336); assay: Hs-Siglec9 ALPHAscreen SOP 20170721; conditions: 10 µM
Chain of Sialic acid-binding Ig-like lectin 9 (Homo sapiens) (Q9Y336 whole entry): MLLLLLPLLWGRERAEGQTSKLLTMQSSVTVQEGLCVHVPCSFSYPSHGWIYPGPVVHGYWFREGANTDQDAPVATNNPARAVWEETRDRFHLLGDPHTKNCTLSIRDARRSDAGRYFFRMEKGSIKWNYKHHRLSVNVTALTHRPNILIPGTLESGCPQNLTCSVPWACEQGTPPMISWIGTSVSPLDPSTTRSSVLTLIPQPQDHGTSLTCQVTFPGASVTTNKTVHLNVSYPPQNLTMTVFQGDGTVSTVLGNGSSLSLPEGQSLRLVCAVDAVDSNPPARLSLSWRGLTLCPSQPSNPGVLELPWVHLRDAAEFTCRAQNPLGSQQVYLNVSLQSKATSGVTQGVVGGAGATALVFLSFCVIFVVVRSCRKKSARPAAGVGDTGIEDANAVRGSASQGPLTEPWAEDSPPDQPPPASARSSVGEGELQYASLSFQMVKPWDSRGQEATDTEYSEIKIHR

[5] = test system: Trypanosoma cruzi; assay: Trypanosoma cruzi phosphomannomutase and mannose-1-phosphate guanylyltransferase assay; format: functional; conditions: 10 µM
[6] = molecular target: T2, Arginase-2, mitochondrial (Homo sapiens) (UniProt P78540); assay: in vitro enzyme assay to detect the production of urea directly proportional to the activity of Arginase II; format: functional; conditions: 33.3 µM; note: in the data most compounds retested in dose-response had high values
T2 sequence (whole entry): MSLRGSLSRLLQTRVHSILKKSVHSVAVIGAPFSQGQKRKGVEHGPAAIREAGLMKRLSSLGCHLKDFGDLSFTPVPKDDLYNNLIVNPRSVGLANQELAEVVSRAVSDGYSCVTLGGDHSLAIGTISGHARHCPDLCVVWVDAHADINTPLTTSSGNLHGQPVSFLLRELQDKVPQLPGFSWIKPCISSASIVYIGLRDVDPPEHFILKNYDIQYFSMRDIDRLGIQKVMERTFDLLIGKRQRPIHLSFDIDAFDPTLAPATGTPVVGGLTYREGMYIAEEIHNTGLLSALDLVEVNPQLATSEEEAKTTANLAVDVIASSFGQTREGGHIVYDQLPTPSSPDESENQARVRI

[7] = molecular target: T3, Proteasome subunit beta (Trypanosoma cruzi) (UniProt O96673); assay: Trypanosoma cruzi proteasome chymotrypsin-like activity (TcProtChymo) assay.; note: in the data most compounds retested in dose-response had high values; format: functional; conditions: 9.37 µM
T3 sequence (whole entry): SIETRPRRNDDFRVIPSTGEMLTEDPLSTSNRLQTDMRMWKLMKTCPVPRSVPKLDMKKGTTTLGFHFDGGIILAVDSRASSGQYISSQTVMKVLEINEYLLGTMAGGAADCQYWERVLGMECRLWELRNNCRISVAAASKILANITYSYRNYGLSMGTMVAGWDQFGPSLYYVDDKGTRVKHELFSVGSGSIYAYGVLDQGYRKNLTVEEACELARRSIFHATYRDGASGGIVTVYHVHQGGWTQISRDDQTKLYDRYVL

[8] = species on record: Homo sapiens; assay: To identify inhibition of the IFN signalling (Jak-Stat) pathway via expression of an eGFP reporter gene under the control of an IFN-stimulated response element (ISRE) containing MxA promoter.; format: functional; conditions: 30 µM
[9] = molecular target: T4, Tyrosyl-tRNA synthetase, putative (Trypanosoma cruzi (strain CL Brener)) (UniProt Q4DSP6); assay: Trypanosoma cruzi tyrosyl tRNA synthetase (TcYRS) _High Tyrosine SOP; format: functional; conditions: 30 µM; note: in the data most compounds retested in dose-response had high values
T4 sequence (whole entry): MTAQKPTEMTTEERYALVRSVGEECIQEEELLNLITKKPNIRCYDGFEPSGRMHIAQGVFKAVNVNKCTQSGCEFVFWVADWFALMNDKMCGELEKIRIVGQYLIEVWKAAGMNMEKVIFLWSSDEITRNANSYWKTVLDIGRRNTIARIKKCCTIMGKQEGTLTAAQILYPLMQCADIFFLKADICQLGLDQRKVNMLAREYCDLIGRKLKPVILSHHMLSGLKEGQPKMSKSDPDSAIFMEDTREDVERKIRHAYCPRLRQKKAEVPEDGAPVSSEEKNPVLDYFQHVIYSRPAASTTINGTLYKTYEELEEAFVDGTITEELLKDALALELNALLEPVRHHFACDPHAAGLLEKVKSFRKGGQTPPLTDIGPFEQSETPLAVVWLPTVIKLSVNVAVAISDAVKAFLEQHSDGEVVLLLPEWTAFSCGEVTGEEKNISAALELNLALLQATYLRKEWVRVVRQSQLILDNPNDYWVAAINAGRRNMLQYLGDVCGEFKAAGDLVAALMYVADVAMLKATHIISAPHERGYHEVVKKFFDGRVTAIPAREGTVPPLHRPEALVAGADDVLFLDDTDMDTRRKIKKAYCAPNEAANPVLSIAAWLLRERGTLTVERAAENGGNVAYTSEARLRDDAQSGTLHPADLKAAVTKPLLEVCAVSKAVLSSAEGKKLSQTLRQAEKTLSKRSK

[10] = molecular target: T4, Tyrosyl-tRNA synthetase, putative (Trypanosoma cruzi (strain CL Brener)); assay: Trypanosoma cruzi tyrosyl tRNA synthetase (TcYRS) SOP; format: functional; conditions: 30 µM
[11] = molecular target: Chromo domain-containing protein 1 (Saccharomyces cerevisiae (strain ATCC 204508 / S288c) (Baker's yeast)) (UniProt P32657); assay: ScCHD-1 Enzyme Inhibition Assay; format: functional; conditions: 30 µM; note: in the data most compounds retested in dose-response had high values
Chain of Chromo domain-containing protein 1 (Saccharomyces cerevisiae (strain ATCC 204508 / S288c) (Baker's yeast)) (P32657 whole entry, the tested form may be a part): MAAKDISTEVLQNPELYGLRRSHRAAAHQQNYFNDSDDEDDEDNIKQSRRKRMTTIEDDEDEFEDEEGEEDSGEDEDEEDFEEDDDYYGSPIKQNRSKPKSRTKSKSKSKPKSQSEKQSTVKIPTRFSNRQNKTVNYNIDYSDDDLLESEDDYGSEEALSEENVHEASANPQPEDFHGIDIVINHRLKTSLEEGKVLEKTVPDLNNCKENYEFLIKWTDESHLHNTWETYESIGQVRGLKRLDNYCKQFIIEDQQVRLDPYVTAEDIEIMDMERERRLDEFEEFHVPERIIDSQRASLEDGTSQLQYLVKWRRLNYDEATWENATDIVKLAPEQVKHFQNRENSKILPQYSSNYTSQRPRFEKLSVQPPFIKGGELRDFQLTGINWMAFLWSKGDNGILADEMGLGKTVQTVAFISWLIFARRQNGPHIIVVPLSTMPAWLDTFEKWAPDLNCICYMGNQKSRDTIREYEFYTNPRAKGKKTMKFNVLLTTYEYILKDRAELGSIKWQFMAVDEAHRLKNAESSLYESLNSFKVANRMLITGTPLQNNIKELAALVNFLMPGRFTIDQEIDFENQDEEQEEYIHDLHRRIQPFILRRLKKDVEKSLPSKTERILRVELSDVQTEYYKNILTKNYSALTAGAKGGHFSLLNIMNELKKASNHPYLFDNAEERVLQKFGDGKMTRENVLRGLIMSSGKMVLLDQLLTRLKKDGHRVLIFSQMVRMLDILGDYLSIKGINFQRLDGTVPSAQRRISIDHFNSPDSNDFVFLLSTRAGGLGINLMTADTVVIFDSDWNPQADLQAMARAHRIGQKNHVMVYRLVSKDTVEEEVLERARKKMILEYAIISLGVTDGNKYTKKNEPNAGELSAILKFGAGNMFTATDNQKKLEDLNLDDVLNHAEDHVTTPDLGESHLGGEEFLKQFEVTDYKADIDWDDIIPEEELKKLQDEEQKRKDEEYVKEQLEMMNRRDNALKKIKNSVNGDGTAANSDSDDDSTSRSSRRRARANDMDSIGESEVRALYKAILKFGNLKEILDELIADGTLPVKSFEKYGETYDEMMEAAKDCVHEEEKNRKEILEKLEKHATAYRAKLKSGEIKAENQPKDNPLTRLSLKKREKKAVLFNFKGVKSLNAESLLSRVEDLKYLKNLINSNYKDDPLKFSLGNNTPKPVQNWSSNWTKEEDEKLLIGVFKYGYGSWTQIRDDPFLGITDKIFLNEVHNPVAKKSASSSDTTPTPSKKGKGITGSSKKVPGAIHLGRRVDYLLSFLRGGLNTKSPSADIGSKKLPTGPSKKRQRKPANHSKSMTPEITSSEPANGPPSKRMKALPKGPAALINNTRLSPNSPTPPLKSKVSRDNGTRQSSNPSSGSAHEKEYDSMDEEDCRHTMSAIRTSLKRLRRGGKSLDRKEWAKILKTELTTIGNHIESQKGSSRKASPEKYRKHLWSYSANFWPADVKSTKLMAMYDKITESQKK

| Structure (SMILES) | Percent Effect [1] [%] | Percent Effect [2] [%] | Percent Effect [3] [%] | Percent Effect [4] [%] | Percent Effect [5] [%] | Percent Effect [6] [%] | Percent Effect [7] [%] | Percent Effect [8] [%] | Percent Effect [9] [%] | Percent Effect [10] [%] | Percent Effect [11] [%] |
| --- | --- | --- | --- | --- | --- | --- | --- | --- | --- | --- | --- |
| Cn1cc(CN2CCC3(C2)CN(Cc2ccsc2)C3)cn1 | -5.1 | 2.6 | -2.26 | 5.86 | 3.64 | 1.38 | 10.5 | -4.61 | 3.23 | 8.64 | 1.08 |
| c1ccc(Oc2cc(CNCC3CNc4ccnn4C3)ccn2)cc1 (stereo not given) | -2.02 | 11.4 | -0.557 | -0.022 | 5.85 | 2.37 | 11.7 | 11.8 | 19.8 | 20.2 | -13.3 |
| c1cnn(C2CN(Cc3nc(-c4ccsc4)no3)C2)c1 | -3.15 | -10.5 | -7.01 | 2.96 | 8.27 | 1.15 | 12.7 | -0.515 | 4.41 | 12.2 | -4.96 |
| CC(=O)N1CCCC1C(=O)NCCOc1cc(C)cc(C)c1 (stereo not given) | -7.33 | 7.79 | -4.76 | 10.6 | 3.37 | -5.34 | -7.43 | -4.36 | 6.8 | 12.2 | -4.02 |
| COc1ccc(-c2cc(C3CCCCCN3S(=O)(=O)N(C)C)on2)cc1 (stereo not given) | -2.23 | -14.9 | 6.56 | -4.82 | 4.54 | -1.16 | 14.3 | 12.8 | -50.5 | -66.2 | -12.7 |
| c1cnc2c(C3CCN(Cc4ccsc4)CC3)n[nH]c2n1 | -4.33 | 20.3 | 10.3 | -8.48 | 5.14 | -1.62 | 17.9 | 18.2 | 3.23 | 9.09 | 20.2 |
| CN(CC(=O)N(C)C1CCCCC1)C1CCc2ccccc21 (stereo not given) | -3.95 | 7.89 | 6.4 | -4.14 | -7.14 | 3.45 | 7.35 | 15.2 | 2.45 | 9.76 | -6.2 |
| CCC(CNC(=O)c1cc(OC)ccc1Br)N1CCc2ccccc2C1 (stereo not given) | 0.461 | 0 | 3.64 | 9.31 | -7.14 | -4.29 | 20.3 | 11.2 | -0.529 | -2.44 | -4.45 |
| Cn1ccc(C(=O)NC2CCN(c3ncccn3)CC2)cc1=O | -2.08 | 13.5 | -7.39 | 7.92 | -0.0943 | 0.401 | 9.73 | 5.6 | 1.48 | 11.1 | -9.93 |
| CN(C)CC(=O)N1CCOC2(CCCN(c3ncccc3F)C2)C1 (stereo not given) | -5.7 | 8.11 | 1.61 | 5.4 | 0 | 1.25 | 4.48 | 8.63 | 7.92 | 13.4 | -5.27 |
| O=C(CCC1CCCC1)NCCn1nc(C2CCNC2)c2nccnc21 (stereo not given) | -2.79 | 12.2 | -13.6 | -8.06 | -6.52 | -5.34 | 17.6 | 23.6 | -3.23 | -3.9 | -19.5 |
| COc1c(CNC(c2ccc(F)cc2)C(C)(C)C)c(C)nn1C (stereo not given) | -1.68 | 5.26 | -4.48 | 2.41 | -6.01 | -7.28 | 4.84 | 30.8 | 0.49 | -4.88 | -5.33 |
| CCNC(c1cccnc1)c1ccc(F)c(F)c1 (stereo not given) | -1.6 | -1.27 | 6.62 | 2.25 | -0.923 | 4.09 | 5.66 | 5.14 | 1.04 | -5.06 | -14.2 |
| CC(=O)NCC(=O)N1CCC2(CC1)CN(c1cccnc1)C(=O)CO2 | -1.82 | 13.5 | -3.23 | -10.1 | -3.42 | 2.87 | 26.2 | -0.0812 | -1.08 | 10.3 | 0.305 |
| CC(NC(=O)CCOc1ccccc1Cl)c1nnc2n1CCC2 (stereo not given) | -2.36 | 10.8 | -3.16 | -0.604 | 6.51 | -2 | 5.77 | 6.7 | 5.42 | 16.1 | -6.83 |
| CS(=O)(=O)N1CCC(O)(Cn2c(C3CC3)nc3ccccc3c2=O)CC1 | -6.42 | 1.35 | 8 | 2.72 | -4.35 | -0.232 | 5.77 | 11.6 | -1.07 | -3.9 | 7 |
| CNC(=O)CCNC(=O)c1cccc(Cn2nc(C)cc2C)c1 | -1.98 | 4.17 | 1.31 | 2.11 | 5.15 | -3.09 | 10.7 | 15.9 | 6.32 | 7.69 | -5.17 |
| Cc1cc(CN2CCN(C(c3ccccc3)c3ccccc3)CC2)no1 | -4.43 | 12.7 | -1.9 | 14.9 | -2.55 | 1.14 | 2.87 | 15.5 | 8.37 | 11.4 | -8.11 |
| O=C(CCNC(=O)c1ccccc1N1CCOCC1)NC1CCCC1 | -4.31 | 16.4 | -6.31 | 6.63 | 4.76 | -0.798 | 13.1 | -7.41 | 8.33 | 21 | -9.11 |
| Cc1occc1C(=O)N1CCC2(CCC(=O)N(CC(N)=O)C2)CC1 | -6.56 | -4.17 | 0.341 | 3.65 | -3.6 | 2.21 | 10.9 | 3 | -2.1 | -7.69 | -2.07 |
